# PubChem BioAssay AID1159580 (chemical genetic matrix, 2015)
# The campaign covered roughly 5,500 compounds. About 2,000 (36%) were called active. Another 18% or so got no clear call; they are omitted. Some of the results follow. Values without a mark were called inactive. No stated cut-off is given here; in the data, active means normalized growth mostly below about 0.91 (no sharp cut-off); inconclusive means no clear call, values can overlap the other calls; inactive means mostly above about 0.92.
# Assay: chemical genetic growth profiling, strain panel (AID 1159580);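 further: tested at 20 µM; growth read once vehicle control cultures reached saturation at 30 °C; 1 = growth at the plate median or of vehicle wells; lower values mean less growth of the strain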
# Details: S. cerevisiae deletion strains, growth OD
structure (smiles),measurement,setting,value
N=C(N)c1ccc(OCCCCCOc2ccc(C(=N)N)cc2)cc1,normalized growth,"locus YAL013W, strain DEP1, hits give low values",1
same,normalized growth,"locus YAL021C, strain ccr4, hits give low values",0.908
same,normalized growth,"locus YAL026C, strain drs2, hits give low values",0.951
same,normalized growth,"locus YAL030W, strain snc1, hits give low values",0.935
same,normalized growth,"locus YBL061C, strain skt5, hits give low values",0.966
same,normalized growth,"locus YBR009C, strain hhf1, hits give low values",0.952
same,normalized growth,"locus YBR021W, strain FUR4, hits give low values",1.07
same,normalized growth,"locus YBR023C, strain chs3, hits give low values",0.986
same,normalized growth,"locus YBR171W, strain sec66, hits give low values",0.946
same,normalized growth,"locus YBR229C, strain ROT2, hits give low values",0.978
same,normalized growth,"locus YBR231C, strain swc5, hits give low values",0.919
same,normalized growth,"locus YBR279W, strain paf1, hits give low values",0.93 (active)
same,normalized growth,"locus YCL011C, strain gbp2, hits give low values",0.945
same,normalized growth,"locus YCL016C, strain dcc1, hits give low values",0.939
same,normalized growth,"locus YCL029C, strain bik1, hits give low values",0.89 (active)
same,normalized growth,"locus YCL061C, strain MRC1, hits give low values",0.916 (active)
same,normalized growth,"locus YCL069W, strain vba3, hits give low values",0.963
same,normalized growth,"locus YCR088W, strain abp1, hits give low values",0.966
same,normalized growth,"locus YDL005C, strain med2, hits give low values",0.979
same,normalized growth,"locus YDL035C, strain GPR1, hits give low values",0.901
same,normalized growth,"locus YDL040C, strain nat1, hits give low values",0.965
same,normalized growth,"locus YDL074C, strain BRE1, hits give low values",0.942
same,normalized growth,"locus YDL101C, strain DUN1, hits give low values",0.989
same,normalized growth,"locus YDL134C, strain PPH21, hits give low values",0.955
same,normalized growth,"locus YDL185W, strain tfp1, hits give low values",0.964
same,normalized growth,"locus YDL192W, strain arf1, hits give low values",0.933
same,normalized growth,"locus YDR001C, strain nth1, hits give low values",0.974
same,normalized growth,"locus YDR069C, strain doa4, hits give low values",1
same,normalized growth,"locus YDR101C, strain arx1, hits give low values",0.875 (active)
same,normalized growth,"locus YDR137W, strain rgp1, hits give low values",1
same,normalized growth,"locus YDR150W, strain NUM1, hits give low values",0.989
same,normalized growth,"locus YDR159W, strain sac3, hits give low values",0.85 (active)
same,normalized growth,"locus YDR162C, strain NBP2, hits give low values",0.941
same,normalized growth,"locus YDR195W, strain ref2",0.968
same,normalized growth,"locus YDR297W, strain sur2, hits give low values",0.958
same,normalized growth,"locus YDR318W, strain mcm21, hits give low values",0.878 (active)
same,normalized growth,"locus YDR334W, strain swr1, hits give low values",0.958
same,normalized growth,"locus YDR335W, strain msn5, hits give low values",0.977
same,normalized growth,"locus YDR388W, hits give low values",0.938
same,normalized growth,"locus YDR392W, strain spt3, hits give low values",0.808
same,normalized growth,"locus YDR502C, strain sam2, hits give low values",0.907 (active)
same,normalized growth,"locus YEL003W, strain gim4, hits give low values",0.929
same,normalized growth,"locus YEL037C, strain rad23, hits give low values",0.945
same,normalized growth,"locus YEL061C, strain CIN8 (second series), hits give low values",0.945
same,normalized growth,"locus YEL061C, strain CIN8, hits give low values",0.965
same,normalized growth,"locus YER015W, strain faa2, hits give low values",0.922 (active)
same,normalized growth,"locus YER016W, strain bim1, hits give low values",0.963
same,normalized growth,"locus YER110C, hits give low values",0.95
same,normalized growth,"locus YER111C, strain swi4, hits give low values",0.967
same,normalized growth,"locus YER155C, strain BEM2 (second series), hits give low values",0.874
same,normalized growth,"locus YER155C, strain BEM2, hits give low values",0.986
same,normalized growth,"locus YER167W, strain BCK2, hits give low values",0.915
same,normalized growth,"locus YFR010W, strain ubp6, hits give low values",0.954
same,normalized growth,"locus YGL078C, strain dbp3, hits give low values",0.929
same,normalized growth,"locus YGL086W, strain mad1, hits give low values",0.874 (active)
same,normalized growth,"locus YGL167C, strain pmr1, hits give low values",0.974
same,normalized growth,"locus YGL173C, strain kem1, hits give low values",0.865 (active)
same,normalized growth,"locus YGL227W, strain vid30, hits give low values",0.984
same,normalized growth,"locus YGL240W, strain doc1, hits give low values",0.991
same,normalized growth,"locus YGL248W, strain PDE1, hits give low values",0.964
same,normalized growth,"locus YGL253W, strain hxk2, hits give low values",0.8 (active)
same,normalized growth,"locus YGR078C, strain PAC10, hits give low values",0.947
same,normalized growth,"locus YGR135W, strain pre9, hits give low values",0.937
same,normalized growth,"locus YGR229C, strain SMI1, hits give low values",0.929
same,normalized growth,"locus YGR252W, strain gcn5, hits give low values",0.819
same,normalized growth,"locus YHR013C, strain ard1, hits give low values",1.09
same,normalized growth,"locus YHR027C, strain rpn1, hits give low values",0.946
same,normalized growth,"locus YHR030C, strain SLT2, hits give low values",0.974
same,normalized growth,"locus YHR079C, strain IRE1 (second series), hits give low values",0.888 (active)
same,normalized growth,"locus YHR094C, strain hxt1, hits give low values",0.94
same,normalized growth,"locus YHR129C, strain ARP1, hits give low values",0.968
same,normalized growth,"locus YHR142W, strain chs7, hits give low values",0.972
same,normalized growth,"locus YHR200W, strain rpn10, hits give low values",0.871 (active)
same,normalized growth,"locus YIL066C, strain RNR3, hits give low values",0.917
same,normalized growth,"locus YIL073C, strain SPO22, hits give low values",0.675
same,normalized growth,"locus YIL125W, strain kgd1, hits give low values",0.903 (active)
same,normalized growth,"locus YIR030C, strain dcg1, hits give low values",0.93
same,normalized growth,"locus YJL092W, strain hpr5, hits give low values",0.919
same,normalized growth,"locus YJL095W, strain BCK1 (second series), hits give low values",0.959
same,normalized growth,"locus YJL095W, strain BCK1, hits give low values",0.892
same,normalized growth,"locus YJL115W, strain asf1, hits give low values",0.923
same,normalized growth,"locus YJL129C, strain trk1, hits give low values",0.995
same,normalized growth,"locus YJL134W, strain LCB3, hits give low values",0.967
same,normalized growth,"locus YJL154C, strain vps35, hits give low values",0.989
same,normalized growth,"locus YJL164C, strain tpk1, hits give low values",0.974
same,normalized growth,"locus YJL166W, strain qcr8, hits give low values",0.978
same,normalized growth,"locus YJL168C, strain set2, hits give low values",0.925 (active)
same,normalized growth,"locus YJL187C, strain SWE1 (second series), hits give low values",0.929
